# Data as given in PubChem BioAssay (NCI).
# This is part of a sample that, as a whole, favours compounds with a hit. Of some 83,000 tested, about 20% had one in any assay.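 Method: cells in 96-well plates; compound added at one concentration; 48 h incubation; percent growth measured; values under 10 scored active.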 Values without a mark were called inactive. Active and inactive are the calls of the source.
# Legend:
# Assay in all cases: NCI-60 one-dose screen, 48 h (100 = growth as untreated, 0 = no growth, -100 = all killed)
# Conditions in all cases: 10 µM
# NCI-H23 lung = system: NCI-H23 lung
# NCI-H226 lung = system: NCI-H226 lung
# NCI-H322M lung = system: NCI-H322M lung
# HOP-62 NSCLC = system: HOP-62 NSCLC
# NCI-H460 lung = system: NCI-H460 lung
# NCI-H522 lung = system: NCI-H522 lung
# A549/ATCC NSCLC = system: A549/ATCC NSCLC
# 786-0 renal = system: 786-0 renal
# COLO 205 colon = system: COLO 205 colon
# DU-145 prostate = system: DU-145 prostate
Compound,growth (NCI-H23 lung),growth (NCI-H226 lung),growth (NCI-H322M lung),growth (HOP-62 NSCLC),growth (NCI-H460 lung),growth (NCI-H522 lung),growth (A549/ATCC NSCLC),growth (786-0 renal),growth (COLO 205 colon),growth (DU-145 prostate)
COc1ccc(-c2csc(NC(=O)CSc3nc(C)c(-c4ccccc4)n3Nc3ccccc3)n2)cc1,21.8%,63.8%,69.8%,71.1%,43.2%,58.2%,36.6%,53.3%,66.6%,65.3%
O=C(Nc1nc(-c2ccccc2Cl)cs1)c1cc(-c2ccc(Cl)cc2)nc2ccc(Cl)cc12,28.8%,72.7%,90.8%,28.5%,96.3%,57.8%,92.7%,23.5%,94.3%,32%
CCOC(=O)N1C/C(=C/c2ccc(Cl)cc2)C(=O)/C(=C/c2ccc(Cl)cc2)C1,72.1%,39.3%,79.2%,64.7%,77.8%,65.5%,61.1%,65.6%,45.3%,46.3%
CCCCCC(=O)c1ccc(OCCCN2CCN(C(=O)OCC)CC2)cc1,81.2%,73%,119%,108%,99.1%,101%,94.8%,97.5%,96.3%,107%
CC(=O)N1C/C(=C/c2ccc(Cl)cc2)C(=O)/C(=C/c2ccc(Cl)cc2)C1,-28% (active),-39.5% (active),-9.19% (active),-29.7% (active),-14.1% (active),-66.4% (active),-24.6% (active),-59.3% (active),-48.8% (active),-30.5% (active)
CN(C)CCNC(=O)c1cccn2c(=O)c3cc4ccccc4cc3nc12,-3.24% (active),-16% (active),3.8% (active),-26.8% (active),-31.7% (active),-88.5% (active),-27.1% (active),-31.3% (active),-15.2% (active),-3.1% (active)
Cn1c([N+](=O)[O-])cnc1/C=C1\Oc2ccccc2C1=O,-18% (active),-7.33% (active),18.6%,-10.3% (active),-39.5% (active),-48.5% (active),-31.4% (active),-10.9% (active),-64.6% (active),-8.91% (active)
c1ccc2c(-c3nc(N4CCOCC4)c4c5c(sc4n3)CCCCCC5)cccc2c1,107%,93.8%,110%,101%,104%,91.2%,97.7%,103%,114%,119%
CN(C)c1ccc(-c2cc(-c3cccc(NS(C)(=O)=O)c3)nc(N)c2C#N)cc1,21.5%,39.6%,21.1%,44.1%,5.32% (active),7.63% (active),25.9%,31%,-71.2% (active),-25.5% (active)
N#Cc1ncc(Br)c(NC2CCCCCC2)n1,103%,97.1%,105%,106%,116%,110%,89%,104%,113%,103%
CS(=O)(=O)Nc1cccc(-c2cc(-c3ccccc3Cl)c(C#N)c(N)n2)c1,38.7%,53.4%,51.8%,45.8%,5.56% (active),-7.33% (active),29.4%,46.7%,-0.179% (active),8.95% (active)
O=C(O)c1ccc(P(=O)(O)O)c([N+](=O)[O-])c1,115%,94.4%,102%,101%,103%,99.1%,93%,110%,112%,108%
CC[C@H]1CCC/C=C/[C@@H]2C[C@H](O)C[C@H]2[C@H](O)/C=C/C(=O)O1,-12.8% (active),-1.27% (active),-2.58% (active),25.2%,6.08% (active),-56.8% (active),5.74% (active),-49% (active),-97.2% (active),3.43% (active)
CN(C)CCOc1nc2ccccc2c2c1-c1ccc(Cl)cc1C2=O,-43.9% (active),3.47% (active),-34% (active),-20.4% (active),-20.7% (active),-65.5% (active),-28.4% (active),12.7%,-76.1% (active),-14.2% (active)
CN(CCc1ccccn1)c1ccccc1,110%,113%,113%,104%,118%,109%,99.7%,98.5%,104%,121%
Cc1ccc(-c2nc(/C=C3/C(=O)N(C)c4ccc(F)cc43)c3ccccn23)cc1,86.5%,106%,103%,77.9%,96.7%,60.5%,94.1%,107%,120%,99.3%
CCN(CC)Cc1cc(Nc2ccnc3cc(Cl)ccc23)ccc1OC,87.8%,105%,99%,88%,90.1%,69.3%,89.6%,97.4%,62.4%,107%
COc1ccc2c(c1)O/C(=C\c1ncc([N+](=O)[O-])n1C)C2=O,-7.25% (active),-42.3% (active),2.34% (active),-20% (active),-30.6% (active),-48.8% (active),-23.9% (active),-13.4% (active),-49.2% (active),-19.2% (active)
Cc1ccc(S(=O)(=O)Oc2ccc3c4c(c(=O)oc3c2)CCCCC4)cc1,62.9%,55.9%,95.1%,81%,37.2%,57.9%,40.9%,66.6%,28.5%,87.8%
COc1ccc2nc3cc(Cl)ccc3c(NCCNCC(C)O)c2c1 (stereo not given),42.8%,67.9%,25.8%,19%,0.055% (active),-56.5% (active),-3.68% (active),35.5%,8.35% (active),28.8%
